Assay results as given in PubChem BioAssay.
Calls of active or inactive are those of the source.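 The calls were made as follows: active = thallium flux through the channel raised or lowered by more than 3 SD from vehicle-only wells, actives on both sides; inactive = the rest.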

The compounds below were run on F380Y/beta4 (assay: BK channel mutant inhibitors and activators – cell-based, U2OS BacMam, thallium flux, beta subunits, selectivity assay, profiling panel (AID 1259406;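 also: initial slope of Thallos dye fluorescence rise after thallium is added; log ratio against the mean of 0.3% DMSO vehicle wells on the same plate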)). Settings: U2OS BacMam BK variants, at 30 µM.

Structure (SMILES) | log fold change Tl+ flux
O=[N+]([O-])c1ccc(N2CCSCC2)cc1O | 0.012 (inactive)
O=S(=O)(Nc1cc(Cl)c(-n2cccc2)cc1Oc1ccc(Cl)cc1)c1ccc(Cl)cc1 | -0.0612 (inactive)
COc1cccc(C(=O)Nc2cc(F)c(Br)cc2F)c1 | -0.0131 (inactive)
CCCn1c(=O)c(Br)cn(-c2ccccc2C)c1=O | 0.00537 (inactive)
Cc1cc(C(=O)N2CCN(c3ncccc3C#N)CC2)no1 | 0.032 (inactive)
FC(F)(F)c1ccc(-c2csc(C3(c4ccc(Cl)cc4Cl)CC3)n2)cc1 | -0.0216 (inactive)
CCOC(=O)c1c[nH]n2c(=O)c3c(nc12)CCC3 | -0.00836 (inactive)
CN(C)C=Nc1cc(Cl)c(-n2cccc2)cc1Oc1ccc(Cl)cc1 | -0.016 (inactive)
Cc1cc2c(NC(=O)c3ccccc3C(=O)O)cccc2nn1 | 0.0303 (inactive)
O=c1n(-c2ccccc2)c(=O)n2n1C1CCC2C1 | 0.0475 (inactive)
NC(Cc1ccc(OCc2ncc(C(F)(F)F)cc2Cl)cc1)=NOC(=O)c1ccccc1 | -0.0023 (inactive)
Cc1cc2c(cc1C)CSC(c1ccco1)SC2 | -0.0391 (inactive)
Cn1c(C(=O)O)ccc1S(=O)(=O)N(Cc1ccccc1)Cc1ccccc1 | 0.139 (active)
CCOC(=O)Cn1c(-c2c(Cl)cccc2Cl)noc1=O | -0.00368 (inactive)
COC(=O)C(C#N)=C1NC(C)=NC(SC)=C1C#N | 0.021 (inactive)
CS(=O)(=O)NNc1c(Cl)cc(Cl)cc1Cl | 0.0402 (inactive)
Cc1cnc(N)c(C)n1 | -0.0219 (inactive)
CC12CCC(c3c1nn(-c1ccccc1)c3C(F)(F)F)C2(C)C (stereo not given) | 0.00603 (inactive)
N#CC(NCc1ccccc1Cl)=C(C#N)NCc1c(F)cccc1Cl | -0.171 (active)
O=S(=O)(NCc1ccc2c(c1)CCO2)c1cccs1 | -0.00792 (inactive)

Structure (SMILES) | log fold change Tl+ flux
Cc1ccc(S(=O)(=O)NC(=O)NCc2csc3ccc(Cl)cc23)cc1 | 0.366 (active)
CCSc1ccc(-c2noc(C(C)(C)C)n2)cn1 | 0.0153 (inactive)
O=C(Nc1c(S(=O)(=O)c2ccccc2)csc1Br)c1ccccc1Cl | 0.0338 (inactive)
O=C(O)CCSc1ccc2ccccc2c1 | 0.0271 (inactive)
Cc1ccc(S(=O)(=O)Oc2c(Cc3ccccc3)c(=O)n(C)c3ccccc23)cc1 | 0.0237 (inactive)
O=C1CCC(=O)N1c1ccc(S(=O)(=O)NCCCN2CCN(Cc3ccccc3)CC2)cc1 | -0.0181 (inactive)
CN1c2ccsc2C(=O)C(=NNc2cccc(C(F)(F)F)c2)S1(=O)=O | 0.0228 (inactive)
Cc1cc(NS(=O)(=O)c2ccc(NC(=O)c3nccnc3C(=O)O)cc2)no1 | -0.0573 (inactive)
Clc1ccc(-c2cnc(-c3ccc(Cl)cc3)o2)cc1 | -0.00734 (inactive)
Cn1c(SCCS(=O)(=O)c2ccc(OC(F)(F)F)cc2)nnc1C(F)(F)F | 0.00857 (inactive)
N#CC1=C(Nc2ccccc2Cl)SC(c2ccncc2)NC1=O (stereo not given) | -0.00461 (inactive)
COC(=O)c1c(S(=O)(=O)N2CCOCC2)c(C)n(C)c1C | 0.00738 (inactive)
Cc1ccc(-c2nc(N=CNOC(=O)c3ccc([N+](=O)[O-])cc3)sc2C)cc1Cl | 0.147 (active)
CCCCCCCCCCCCSC(=S)Nc1ccc(Br)c(C)c1 | -0.000986 (inactive)
O=[N+]([O-])c1cnc(Sc2nccc(-c3cccnc3)n2)s1 | 0.00729 (inactive)
COc1ccc(Oc2ccc([N+](=O)[O-])cc2C2=NC(=CN(C)C)C(=O)O2)cc1 | -0.00321 (inactive)
Cc1c(Br)sc2sc(-c3ccnc(SCc4ccccc4)n3)c(C)c12 | -0.0356 (inactive)
NC1(C(=O)O)CCSCC1 | 0.00194 (inactive)
COc1ccc2c(OC(C)=O)coc2c1 | -0.0157 (inactive)
CC1(C)CC(=O)C=C(NCCCCCCCCNC2=CC(=O)CC(C)(C)C2)C1 | 0.0246 (inactive)

The compounds below were run against Calcium-activated potassium channel subunit alpha-1 (Homo sapiens) + Leucine-rich repeat-containing protein 26 (Homo sapiens) (UniProt Q12791+Q2I0M4) in the same assay as above. Settings: U2OS BacMam BK variants, F380Y/Slo1WT/gamma1, at 30 µM.
Calcium-activated potassium channel subunit alpha-1 (Homo sapiens) + Leucine-rich repeat-containing protein 26 (Homo sapiens), sequence (Q2I0M4 whole entry, looked up, one chain of several): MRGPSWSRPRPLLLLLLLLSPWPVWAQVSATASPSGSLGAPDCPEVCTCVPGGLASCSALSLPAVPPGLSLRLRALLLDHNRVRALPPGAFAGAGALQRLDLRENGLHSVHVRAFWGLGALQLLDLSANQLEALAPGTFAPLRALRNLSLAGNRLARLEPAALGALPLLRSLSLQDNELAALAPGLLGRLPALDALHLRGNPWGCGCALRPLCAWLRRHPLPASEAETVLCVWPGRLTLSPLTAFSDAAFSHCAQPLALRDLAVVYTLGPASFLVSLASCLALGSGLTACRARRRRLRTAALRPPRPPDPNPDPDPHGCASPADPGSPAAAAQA

Structure (SMILES) | log fold change Tl+ flux
O=[N+]([O-])c1ccc(N2CCSCC2)cc1O | 0.0289 (inactive)
O=S(=O)(Nc1cc(Cl)c(-n2cccc2)cc1Oc1ccc(Cl)cc1)c1ccc(Cl)cc1 | -0.0472 (inactive)
COc1cccc(C(=O)Nc2cc(F)c(Br)cc2F)c1 | -0.0252 (inactive)
CCCn1c(=O)c(Br)cn(-c2ccccc2C)c1=O | -0.011 (inactive)
Cc1cc(C(=O)N2CCN(c3ncccc3C#N)CC2)no1 | -0.00848 (inactive)
FC(F)(F)c1ccc(-c2csc(C3(c4ccc(Cl)cc4Cl)CC3)n2)cc1 | 0.0176 (inactive)
CCOC(=O)c1c[nH]n2c(=O)c3c(nc12)CCC3 | -0.00512 (inactive)
CN(C)C=Nc1cc(Cl)c(-n2cccc2)cc1Oc1ccc(Cl)cc1 | 0.0223 (inactive)
Cc1cc2c(NC(=O)c3ccccc3C(=O)O)cccc2nn1 | 0.0158 (inactive)
O=c1n(-c2ccccc2)c(=O)n2n1C1CCC2C1 | -0.00381 (inactive)
NC(Cc1ccc(OCc2ncc(C(F)(F)F)cc2Cl)cc1)=NOC(=O)c1ccccc1 | -0.00749 (inactive)
Cc1cc2c(cc1C)CSC(c1ccco1)SC2 | 0.00632 (inactive)
Cn1c(C(=O)O)ccc1S(=O)(=O)N(Cc1ccccc1)Cc1ccccc1 | 0.000486 (inactive)
CCOC(=O)Cn1c(-c2c(Cl)cccc2Cl)noc1=O | -0.0669 (inactive)
COC(=O)C(C#N)=C1NC(C)=NC(SC)=C1C#N | 0.0176 (inactive)
CS(=O)(=O)NNc1c(Cl)cc(Cl)cc1Cl | 0.016 (inactive)
Cc1cnc(N)c(C)n1 | 0.00805 (inactive)
CC12CCC(c3c1nn(-c1ccccc1)c3C(F)(F)F)C2(C)C (stereo not given) | 0.00466 (inactive)
N#CC(NCc1ccccc1Cl)=C(C#N)NCc1c(F)cccc1Cl | -0.129 (active)
O=S(=O)(NCc1ccc2c(c1)CCO2)c1cccs1 | -0.0976 (inactive)

Structure (SMILES) | log fold change Tl+ flux
Cc1ccc(S(=O)(=O)NC(=O)NCc2csc3ccc(Cl)cc23)cc1 | 0.14 (active)
CCSc1ccc(-c2noc(C(C)(C)C)n2)cn1 | -0.00182 (inactive)
O=C(Nc1c(S(=O)(=O)c2ccccc2)csc1Br)c1ccccc1Cl | 0.0104 (inactive)
O=C(O)CCSc1ccc2ccccc2c1 | -0.000304 (inactive)
Cc1ccc(S(=O)(=O)Oc2c(Cc3ccccc3)c(=O)n(C)c3ccccc23)cc1 | -0.018 (inactive)
O=C1CCC(=O)N1c1ccc(S(=O)(=O)NCCCN2CCN(Cc3ccccc3)CC2)cc1 | 0.0299 (inactive)
CN1c2ccsc2C(=O)C(=NNc2cccc(C(F)(F)F)c2)S1(=O)=O | -0.0208 (inactive)
Cc1cc(NS(=O)(=O)c2ccc(NC(=O)c3nccnc3C(=O)O)cc2)no1 | -0.136 (active)
Clc1ccc(-c2cnc(-c3ccc(Cl)cc3)o2)cc1 | -0.0607 (inactive)
Cn1c(SCCS(=O)(=O)c2ccc(OC(F)(F)F)cc2)nnc1C(F)(F)F | -0.00452 (inactive)
N#CC1=C(Nc2ccccc2Cl)SC(c2ccncc2)NC1=O (stereo not given) | 0.0291 (inactive)
COC(=O)c1c(S(=O)(=O)N2CCOCC2)c(C)n(C)c1C | 0.0534 (inactive)
Cc1ccc(-c2nc(N=CNOC(=O)c3ccc([N+](=O)[O-])cc3)sc2C)cc1Cl | 0.102 (inactive)
CCCCCCCCCCCCSC(=S)Nc1ccc(Br)c(C)c1 | -0.031 (inactive)
O=[N+]([O-])c1cnc(Sc2nccc(-c3cccnc3)n2)s1 | -0.074 (inactive)
COc1ccc(Oc2ccc([N+](=O)[O-])cc2C2=NC(=CN(C)C)C(=O)O2)cc1 | -0.0547 (inactive)
Cc1c(Br)sc2sc(-c3ccnc(SCc4ccccc4)n3)c(C)c12 | 0.0451 (inactive)
NC1(C(=O)O)CCSCC1 | -0.0223 (inactive)
COc1ccc2c(OC(C)=O)coc2c1 | -0.0163 (inactive)
CC1(C)CC(=O)C=C(NCCCCCCCCNC2=CC(=O)CC(C)(C)C2)C1 | -0.0867 (inactive)
